Source: ChEMBL document CHEMBL4888484, “Replenishing the malaria drug discovery pipeline: Screening and hit evaluation of the MMV Hit Generation Library 1 (HGL1) against asexual blood stage Plasmodium falciparum ,using a nano luciferase reporter read-out” (2022)
The whole screen tested about 4,800 compounds, of which about 410 (8.5%) showed an effect of 50% or more. This is one part of a sample in which strong results are shown more often than they occur.

What follows are compounds tested on Plasmodium falciparum (assay: Confirmatory screen in NF54 pLDH assay, in single point, at 2uM, 72h). Settings: timepoint 72 hour.
Assay type: functional, Erythrocyte

Row | Structure (SMILES) | % Inhibition [%]
1 | O=C1c2ccccc2C(=O)N1CCc1csc(Cn2cncn2)n1 | 10
2 | CCCCn1nnc(N(C(=O)c2cccc3c(Br)cccc23)C(=O)c2cccc3c(Br)cccc23)n1 | 0
3 | CN(CCNC(=O)CCc1cn(-c2ccccc2)nc1-c1ccc2c(c1)OCO2)C1CCCCC1 | 49
4 | CN(C)CCN(C)c1ccc(Br)cc1NCc1cncn1C | 39
5 | CCn1c(=O)c(N2CCC[C@H](C(=O)NCc3ccccc3OC)C2)nc2cccnc21 | -3
6 | CCOC(=O)c1c(CN2CCOCC2)n(-c2ccc(C)cc2)c2ccc(Oc3nccc(Nc4ccccc4)c3C#N)cc12 | 7
7 | COc1ccc2nc(C(F)(F)F)nc(N3CCNC(=O)CCN(C(=O)C(F)=C4CCCC4)CC3)c2c1 | 14
8 | N#Cc1c(N2CCCCC2)ncc2c(=O)c3ccccc3[nH]c12 | 8
9 | C[C@@H](C(=O)N1CCN(C/C=C/c2ccccc2)CC1)N1Cc2ccccc2C1=O | 0
10 | COc1ccc(C(C)(C)C(=O)N(C)Cc2cn(C)nc2C(C)C)cc1 | 13
11 | O=C(CN1C(=O)N[C@H](c2ccc(F)cc2)C1=O)Nc1ccc2c(c1)OCCO2 | 5
12 | COC(C)(C)c1nc(Cn2cnc3ccccc32)no1 | 6
13 | Cc1nn(Cc2ccccc2)c(=O)n1-c1ccc(OCc2ccccc2)cc1 | -14
14 | O=C(Nc1ccncc1)c1nc(N2CCCC2)ncc1Br | -9
15 | CC(C)c1nc(CN(C)[C@@H](C)C(=O)Nc2nccs2)cs1 | 23
16 | O=C(Cc1c[nH]c2ccccc12)NC1(C(=O)NC2CCCC2)CCCCC1 | 8
17 | CC[n+]1ccc(-c2ncc(-c3ccc(C(C)(C)C)cc3)o2)cc1 | 55
18 | Cc1ccc(C(=O)N2C[C@@H]3C[C@H](NC(=O)c4cccnc4)[C@H]2C3)cc1F | -1
19 | O=S(=O)(c1ccco1)N1CC[C@H](Oc2ccccc2)C1 | 10
20 | CC1CCCN(C2(N3CCCC(C)C3)C(=O)Nc3ccc(F)cc32)C1 (stereo unspecified) | 19
21 | COc1ccc(-c2cc(C(=O)N[C@H]3CCN(c4ccc(=O)[nH]n4)C3)c(C)n2C)cc1 | 58
22 | CCOC(=O)c1cc(NC(=O)C(C)(C)NC(=O)OC(C)(C)C)c(F)cc1C | 8
23 | Cc1cc(C)n(-c2nnc(-c3ccccc3)c(-c3ccccc3)n2)n1 | 10
24 | COc1ccc(CN(C)[C@H]2CCc3nn(C)c(=O)n3CC2)c(Cl)c1OC | 1
25 | COc1ccc(-c2nccn3cc(C(=O)NCCc4ccncc4)nc23)cc1 | 5
26 | COc1ccc(CN(Cc2ccncc2)CC2CCN(C3CCN(C)CC3)CC2)c(F)c1 | 93

Row | Structure (SMILES) | % Inhibition [%]
27 | Cc1noc(Cn2c(=O)c3ccccc3n(CC(=O)Nc3cccc(Cl)c3C)c2=O)n1 | 2
28 | COc1cccc(CNCCCN2CCOCC2)c1OCc1ccc(Cl)cc1Cl | 12
29 | Cc1cc2[nH]ncc2cc1NC(=O)c1ccco1 | 9
30 | CCNC(=O)c1nc(-c2ccncc2)cs1 | -16
31 | COc1ccc(NC(=O)Cn2cnc3nc(N4CCOCC4)ncc3c2=O)cc1 | 15
32 | C[N+]12CCCCC1C(OC(=O)C1(c3ccccc3)CCCC1)CCC2 (stereo unspecified) | 60
33 | Cc1c(NC(=O)c2n[nH]cc2Br)c(=O)n(-c2ccccc2)n1C | 7
34 | O=C(Nc1nncs1)c1cccc(C(=O)Nc2nncs2)n1 | 64
35 | OCC#Cc1ncc(C(F)(F)F)cc1Cl | -19
36 | Cc1ccc(-c2ccc(CN(CC(=O)NCC(=O)O)C(C)C)s2)cc1 | 13
37 | CC(C)C(=O)Nc1ccc(-c2cc(-c3ccc(NC(=O)C(C)C)cc3)nc(-c3ccncc3)n2)cc1 | 42
38 | Cc1cc2nc(C)c(=O)n(Cc3ccc(C(=O)N4CCC(Cc5ccccc5)CC4)cc3)c2cc1C | 12
39 | C[C@@H](C(=O)Nc1ncc[nH]1)c1ccc2c(c1)[nH]c1ccc(Cl)cc12 | 16
40 | COc1ccc([C@@H]2c3[nH]c4ccc(OC)cc4c3CCN2C(=O)NCc2ccc(F)cc2)cc1 | 4
41 | Cc1cc(=O)n(CC(=O)Nc2ccc(Cl)c(C(F)(F)F)c2)c(-c2ccc(F)cc2)n1 | 0
42 | CCn1cc(C(=O)N(C2CCCCC2)C2CCCCC2)c(C)n1 | -13
43 | Cc1ccc(C(=O)N2CC(n3cnnc3C)C2)cc1F | -17
44 | CO/N=C(\Nc1cc(C)ccc1C)c1nonc1N | 16
45 | Cc1ccc2c(c1)c1c(n2S(=O)(=O)c2ccc(C(C)(C)C)cc2)CCCN(C)C1 | 94
46 | N#CC1CCC(Nc2cnn(-c3ccncc3)c2)CC1 (stereo unspecified) | 11
47 | Fc1ccc(C2=C[C@@H](c3ccc(Cl)cc3)N3N=C(c4ccc(Cl)cc4)NC3=N2)cc1 | 97
48 | CC1CCC2(CC1)N=C(c1ccccc1)C(=O)N2CC(=O)N[C@H]1CCc2ccccc21 (stereo partly specified) | -4
49 | CCc1c(-c2nc(CCN(C)C(=O)c3ccoc3)no2)[nH]c2ccc(C)cc12 | -19
50 | Cc1nsc2ncc(C(=O)N3CCC(C)CC3)c(N3CCC(C(=O)Nc4cc(F)ccc4F)CC3)c12 | 44
51 | Clc1cc(CN2CC[C@@]3(CCCOC3)C2)ccc1OCCN1CCOCC1 | 11
